Source: PubChem BioAssay (NCI)
The panel holds about 83,000 compounds, 20% with a hit somewhere; the sample as a whole holds those more often.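 For each line, cells grew in 96-well plates with the test compound present at a single concentration for 48 hours.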 Unmarked numbers belong to inactive results. Active and inactive are the calls of the source. Rule for the calls: active = growth percent below 10; inactive = the rest.

How the values were obtained:
Assay in all cases: NCI-60 one-dose screen, 48 h (100 = growth as untreated, 0 = no growth, -100 = all killed)
EKVX NSCLC = conditions: 10 µM
SN12C renal = conditions: 10 µM
TK-10 renal = conditions: 10 µM unless noted
ACHN renal = conditions: 10 µM
CAKI-1 renal = conditions: 10 µM
A498 renal = conditions: 10 µM
CCRF-CEM leukemia = conditions: 10 µM
MOLT-4 leukemia = conditions: 10 µM
UO-31 renal = conditions: 10 µM

Structure (SMILES) | growth (EKVX NSCLC) | growth (SN12C renal) | growth (TK-10 renal) | growth (ACHN renal) | growth (CAKI-1 renal) | growth (A498 renal) | growth (CCRF-CEM leukemia) | growth (MOLT-4 leukemia) | growth (UO-31 renal)
CCc1nn(Cc2ccccc2)c2nc(C)c(CCc3ccccc3)c(Cl)c12 | 84.3% | 86.1% | 91.5% | 98.4% | 67.8% | 99.1% | 80.1% | 96% | –
NC(=O)N/N=C\c1ccco1 | 119% | 98.4% | – | 111% | 108% | 117% | 102% | 101% | 94.7%
Cc1cc(C(C)(C)C)cc(C)c1Br | 100% | 100% | 113% | 104% | 93.5% | 104% | 92.2% | 99% | –
S=c1[nH]ccn1-c1ccccc1Cl | 112% | 116% | 128% | 101% | – | 101% | 96.6% | 97.4% | 94.2%
O=[N+]([O-])c1ccc(N=Nc2ccc(O)c3ccccc23)cc1 | 60% | 35.3% | 76.1% | 47.3% | – | 71.8% | – | 31.5% | 24%
Nc1ccc(NC(=O)c2cccc(N)c2)cc1 | 86.6% | 99.5% | 123% | 97.8% | 56.4% | 90.6% | 88.8% | – | –
CC1CCC2C(C)(C)C3CC12CC1OC13C (configuration not stated) | – | 97.1% | 104% | 103% | 98.5% | 94% | 112% | 110% | 109%
CC(=O)OC(OC(C)=O)C1CCCO1 (configuration not stated) | 97.7% | 96.8% | 103% | 98.7% | 112% | 106% | 109% | 123% | –
CN(C)c1ccc2nc3ccc(=N)cc-3sc2c1 | – | 57.3% | 105% | 53% | 68.3% | 55.8% | – | – | 57.3%
O=C(CCl)N1CCN(C/C=C/c2ccccc2)CC1 | – | 64.6% | 85.6% | 95.8% | 99.3% | 94% | 21.7% | 71.4% | 93.1%
CNc1nc(NC)c2cn[nH]c2n1 | 99.2% | 100% | – | 108% | 88.6% | 112% | 5.44% (active) | 101% | 78.6%
CCCCC1(CC)COC(CCC)OC1 (configuration not stated) | 93.1% | 97.6% | 101% | 99.2% | 84.2% | 127% | 102% | 103% | –
CCCOC(=O)C(O)c1ccccc1 (configuration not stated) | 50.6% | 102% | 106% | 98.3% | 96.3% | 94.7% | 88.8% | 110% | –
CC(=O)OC(C(=O)O)c1ccccc1 (configuration not stated) | 111% | 101% | – | 106% | 104% | – | 86% | 95.5% | 126%
CNS(=O)(=O)c1ccc(Cl)c(Cl)c1 | 99% | 92.7% | 89.4% | 99.5% | – | 104% | 104% | 84.9% | 109%
CN(C)CCC(=O)c1ccc(O)cc1 | 107% | – | 106% | 114% | 97.1% | 99.4% | 109% | 113% | 87.2%
CC1(C(N)=O)CCC(C(=O)O)C1(C)C (configuration not stated) | – | 89.1% | 97.7% | 102% | 99% | 106% | 104% | 123% | 85.9%
COc1ncnc2c1cnn2C | 100% | 98.2% | – | 98.1% | 105% | 99.7% | 97% | 89.9% | –
COc1cccc(O)c1O | 99.6% | 74.5% | 91.2% | 73.2% | – | – | 63.8% | 64.8% | 70.3%

Structure (SMILES) | growth (EKVX NSCLC) | growth (SN12C renal) | growth (TK-10 renal) | growth (ACHN renal) | growth (CAKI-1 renal) | growth (A498 renal) | growth (CCRF-CEM leukemia) | growth (MOLT-4 leukemia) | growth (UO-31 renal)
COC(=O)C(O)c1ccccc1 (configuration not stated) | 119% | 97% | 106% | 100% | 114% | 132% | 98.1% | 105% | –
O=C(O)c1ccccc1NCc1ccco1 | 103% | 99.8% | 64.7% | 115% | – | 99.9% | 98.6% | 104% | –
Cc1ccc(C)n1-c1ccsc1C(=O)NNC(=O)C(Cl)Cl | 92.5% | 98.6% | – | 104% | 93.3% | 101% | 85.3% | 118% | –
CC1(C)Nc2cccc3c(N=Nc4ccc(N=Nc5ccccc5)c5ccccc45)ccc(c23)N1 | 78% | 94.6% | – | 77.7% | 88.1% | 103% | 107% | 115% | 54.2%
NC(C(=O)O)c1ccc([N+](=O)[O-])cc1 (configuration not stated) | 98% | 91.6% | – | 98.1% | 99.5% | 107% | 98.5% | 105% | 78.2%
O=C(Nc1cccc(NC(=O)Nc2cc(C(F)(F)F)ccc2Cl)c1)Nc1cc(C(F)(F)F)ccc1Cl | – | 22% | -13.8% (active) | 9.11% (active) | -2.82% (active) | -3.96% (active) | 5.91% (active) | 2.16% (active) | 0.156% (active)
COc1ccc(C(C)C=O)cc1 (configuration not stated) | 126% | 104% | – | 103% | 104% | 121% | – | 93% | 93.7%
O=S(=O)(Cc1ccccc1)c1ccccc1 | – | 104% | 102% | 111% | 107% | 101% | 105% | 108% | 102%
O=c1cc(-c2ccccc2)nc2cc(-c3ccco3)[nH]n12 | 89.7% | 96% | 124% | 91% | – | 82.1% | 78.7% | 87% | 74.6%
Cc1ccc(C)n1-c1ccsc1C(=O)NNC(=O)CCl | 81.2% | 92.2% | 105% | 98.5% | 84.8% | 104% | 61% | 92.9% | –
COc1cc2c(cc1OC)[C@H](C(=O)O)[C@@H](c1ccc(OC(C)C)c(OC)c1)N(C)C2=O | 92.7% | 90.4% | – | 96.2% | 80% | 137% | 96.6% | 94.3% | 97.6%
c1ccc(/C(=N\N=C(/c2ccccc2)c2cccs2)c2cccs2)cc1 | 98% | – | – | 89.8% | 89.9% | 102% | – | 91.9% | 71.2%
O=C(OCC(O)C1OC(c2ccccc2)OC(COC(=O)c2ccccc2)C1O)c1ccccc1 (configuration not stated) | – | 99.6% | 99.6% | 106% | 85.3% | – | – | 102% | 93.2%
CCCCC(=O)c1ccc(OC)cc1 | – | 105% | – | 96.3% | 99.2% | 84.1% | 92.1% | 104% | 97%
COc1ccc(/C=C/c2cccc[n+]2C)cc1 | – | 110% | – | 91% | 63% | 71% | – | 102% | 64.9%
O=C1OC(c2ccc(F)cc2)CC1CN1CCOCC1 (configuration not stated) | – | 102% | 83.2% | 105% | 85.8% | – | – | 102% | 83.5%
N#CC(=Nc1cccc(F)c1)C1=C(O)c2ccccc2C1=O | – | 82.8% | 110% | 87.1% | 47% | 79.4% | – | 96.5% | 78.6%
O=C1C=CC(=O)N1c1ccc(I)cc1Cl | – | 101% | – | 104% | – | 99.1% | 85.9% | 128% | 94%
O=C(O)CCCC(=O)O | – | 102% | 120% | 103% | 105% | 109% | 101% | 103% | 87%
